# Test results: article PMC7862700, “An all-to-all approach to the identification of sequence-specific readers for epigenetic DNA modifications on cytosine”
# Key:
# Assay in all cases: DAPPL (digital affinity profiling via proximity ligation, sequencing); 10 mM Tris-HCl pH 7.5, 50 mM NaCl, 1 mM DTT, 4% glycerol, room temperature, 30 min; GST-TFs on glutathione beads, 16-mer random dsDNA library, 0.1% formaldehyde crosslink after washing; high values mean tight binding
# FEV = target: T1, FEV (Homo sapiens, UniProt Q99581 1-238); settings: protein: recombinant; tags: N-terminal GST; dsDNA, one strand shown
# T1 sequence: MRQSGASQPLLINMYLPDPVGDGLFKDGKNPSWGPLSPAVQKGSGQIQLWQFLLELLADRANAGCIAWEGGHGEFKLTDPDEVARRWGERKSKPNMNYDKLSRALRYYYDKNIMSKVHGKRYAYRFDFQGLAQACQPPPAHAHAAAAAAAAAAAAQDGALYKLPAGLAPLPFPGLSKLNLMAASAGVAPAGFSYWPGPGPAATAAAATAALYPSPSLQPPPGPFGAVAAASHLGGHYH
# Summary of the method: (§1)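 Beads coated with glutathione captured GST-fused human transcription factors that had been expressed in yeast, and the factors were then given DNA barcodes and pooled with a tag-only sample. The pools were incubated with 200 nmole of a random double-stranded 16-mer DNA library in Tris/NaCl/DTT/glycerol buffer for 30 min at room temperature, washed, crosslinked with 0.1% formaldehyde and proximity-ligated with BsaI/T4 ligase at 37 °C for 1 h. PCR amplification and Illumina NextSeq500 sequencing came last. Binding signal is each hexamer's read frequency for a factor divided by its frequency for the tag-only sample.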
# ETV5 = ETV5 (Homo sapiens, UniProt P41161 1-510); settings: protein: recombinant; tags: N-terminal GST; dsDNA, one strand shown
# Summary of the method: as §1
# HSF1 = HSF1 (Homo sapiens, UniProt Q00613 1-529); settings: protein: recombinant; tags: N-terminal GST; chain copies: 3; dsDNA, one strand shown
# Summary of the method: as §1
# SPIC = target: T2, SPIC (Homo sapiens, UniProt Q8N5J4 1-248); settings: protein: recombinant; tags: N-terminal GST; dsDNA, one strand shown
# T2 sequence: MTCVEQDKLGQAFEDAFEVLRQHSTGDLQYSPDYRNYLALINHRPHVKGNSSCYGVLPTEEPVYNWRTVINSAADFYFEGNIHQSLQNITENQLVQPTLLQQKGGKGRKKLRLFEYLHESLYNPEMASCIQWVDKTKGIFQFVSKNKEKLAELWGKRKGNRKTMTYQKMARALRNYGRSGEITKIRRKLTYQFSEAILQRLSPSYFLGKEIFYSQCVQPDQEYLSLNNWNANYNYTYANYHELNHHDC
# Summary of the method: as §1
# ELF4 = ELF4 (Homo sapiens, UniProt Q99607 1-663); settings: protein: recombinant; tags: N-terminal GST; dsDNA, one strand shown
# Summary of the method: as §1
# ELK4 = target: T3, ELK4 (Homo sapiens, UniProt P28324-2 1-405); settings: protein: recombinant; tags: N-terminal GST; dsDNA, one strand shown
# T3 sequence: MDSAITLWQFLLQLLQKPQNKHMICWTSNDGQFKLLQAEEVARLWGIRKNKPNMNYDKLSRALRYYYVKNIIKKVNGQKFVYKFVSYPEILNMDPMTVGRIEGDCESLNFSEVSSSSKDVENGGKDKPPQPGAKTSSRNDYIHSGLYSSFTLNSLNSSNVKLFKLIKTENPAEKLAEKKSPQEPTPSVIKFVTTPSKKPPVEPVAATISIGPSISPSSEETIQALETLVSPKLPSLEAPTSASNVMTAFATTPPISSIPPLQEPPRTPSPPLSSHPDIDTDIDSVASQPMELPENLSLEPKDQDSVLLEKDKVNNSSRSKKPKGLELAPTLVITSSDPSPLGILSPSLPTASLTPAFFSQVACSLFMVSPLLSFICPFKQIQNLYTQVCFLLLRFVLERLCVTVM
# Summary of the method: as §1
# ETV2 = target: T4, ETV2 (Homo sapiens, UniProt O00321 1-342); settings: protein: recombinant; tags: N-terminal GST; dsDNA, one strand shown
# T4 sequence: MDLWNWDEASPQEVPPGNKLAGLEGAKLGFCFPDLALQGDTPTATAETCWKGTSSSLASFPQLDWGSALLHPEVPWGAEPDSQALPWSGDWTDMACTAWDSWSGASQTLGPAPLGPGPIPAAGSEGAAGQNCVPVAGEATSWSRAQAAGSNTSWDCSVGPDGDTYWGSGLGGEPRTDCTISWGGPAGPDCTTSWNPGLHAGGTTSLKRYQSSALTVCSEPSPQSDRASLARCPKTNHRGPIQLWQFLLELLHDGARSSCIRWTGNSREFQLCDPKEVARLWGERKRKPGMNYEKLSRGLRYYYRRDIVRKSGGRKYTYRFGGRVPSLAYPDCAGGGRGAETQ
# Summary of the method: as §1
# ELF3 = target: T5, ELF3 (Homo sapiens, UniProt P78545 1-371); settings: protein: recombinant; tags: N-terminal GST; dsDNA, one strand shown
# T5 sequence: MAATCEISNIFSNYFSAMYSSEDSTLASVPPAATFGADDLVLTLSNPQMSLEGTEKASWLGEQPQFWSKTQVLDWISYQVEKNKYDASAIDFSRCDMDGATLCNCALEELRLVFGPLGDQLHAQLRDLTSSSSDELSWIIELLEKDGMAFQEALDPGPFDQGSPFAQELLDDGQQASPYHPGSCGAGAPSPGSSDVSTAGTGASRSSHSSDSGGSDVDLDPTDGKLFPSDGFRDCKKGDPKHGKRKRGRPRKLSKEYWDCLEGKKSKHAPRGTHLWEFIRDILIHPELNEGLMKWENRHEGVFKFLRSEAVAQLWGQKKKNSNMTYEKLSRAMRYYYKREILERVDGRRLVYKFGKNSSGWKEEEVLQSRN
# Summary of the method: as §1
# CRX = CRX (Homo sapiens, UniProt O43186 1-299); settings: protein: recombinant; tags: N-terminal GST; dsDNA, one strand shown
# Summary of the method: as §1
# ETV1 = ETV1 (Homo sapiens, UniProt P50549 1-477); settings: protein: recombinant; tags: N-terminal GST; dsDNA, one strand shown
# Summary of the method: as §1
# ERF = target: T6, ERF (Homo sapiens, UniProt P50548 1-548); settings: protein: recombinant; tags: N-terminal GST; dsDNA, one strand shown
# T6 sequence: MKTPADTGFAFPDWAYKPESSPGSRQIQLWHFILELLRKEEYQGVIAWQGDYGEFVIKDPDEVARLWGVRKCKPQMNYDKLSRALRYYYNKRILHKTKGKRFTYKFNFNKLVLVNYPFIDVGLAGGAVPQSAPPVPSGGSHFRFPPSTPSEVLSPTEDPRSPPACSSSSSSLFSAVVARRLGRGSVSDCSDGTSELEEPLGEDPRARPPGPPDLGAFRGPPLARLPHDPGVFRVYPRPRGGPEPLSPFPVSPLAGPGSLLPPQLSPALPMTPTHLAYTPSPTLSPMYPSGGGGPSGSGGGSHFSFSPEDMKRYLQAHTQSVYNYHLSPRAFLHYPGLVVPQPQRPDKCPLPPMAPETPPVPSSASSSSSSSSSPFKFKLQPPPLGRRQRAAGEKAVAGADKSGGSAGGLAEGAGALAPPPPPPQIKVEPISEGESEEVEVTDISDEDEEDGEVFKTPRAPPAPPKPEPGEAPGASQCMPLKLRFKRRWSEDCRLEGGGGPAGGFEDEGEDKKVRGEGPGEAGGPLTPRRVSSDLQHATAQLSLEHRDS
# Summary of the method: as §1
# ETV3L = target: T7, ETV3L (Homo sapiens, UniProt Q6ZN32 1-361); settings: protein: recombinant; tags: N-terminal GST; dsDNA, one strand shown
# T7 sequence: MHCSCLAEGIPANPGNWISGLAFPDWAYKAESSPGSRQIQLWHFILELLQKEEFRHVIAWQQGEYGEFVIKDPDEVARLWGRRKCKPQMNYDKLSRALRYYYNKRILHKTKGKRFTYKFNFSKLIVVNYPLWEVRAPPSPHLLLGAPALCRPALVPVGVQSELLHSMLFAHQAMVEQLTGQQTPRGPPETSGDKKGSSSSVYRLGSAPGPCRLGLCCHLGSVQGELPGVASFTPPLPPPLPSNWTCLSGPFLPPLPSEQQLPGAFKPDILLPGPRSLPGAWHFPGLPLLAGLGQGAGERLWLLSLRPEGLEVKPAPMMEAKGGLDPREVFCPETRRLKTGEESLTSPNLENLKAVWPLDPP
# Summary of the method: as §1
# ETS2 = target: T8, ETS2 (Homo sapiens, UniProt P15036 1-469); settings: protein: recombinant; tags: N-terminal GST; dsDNA, one strand shown
# T8 sequence: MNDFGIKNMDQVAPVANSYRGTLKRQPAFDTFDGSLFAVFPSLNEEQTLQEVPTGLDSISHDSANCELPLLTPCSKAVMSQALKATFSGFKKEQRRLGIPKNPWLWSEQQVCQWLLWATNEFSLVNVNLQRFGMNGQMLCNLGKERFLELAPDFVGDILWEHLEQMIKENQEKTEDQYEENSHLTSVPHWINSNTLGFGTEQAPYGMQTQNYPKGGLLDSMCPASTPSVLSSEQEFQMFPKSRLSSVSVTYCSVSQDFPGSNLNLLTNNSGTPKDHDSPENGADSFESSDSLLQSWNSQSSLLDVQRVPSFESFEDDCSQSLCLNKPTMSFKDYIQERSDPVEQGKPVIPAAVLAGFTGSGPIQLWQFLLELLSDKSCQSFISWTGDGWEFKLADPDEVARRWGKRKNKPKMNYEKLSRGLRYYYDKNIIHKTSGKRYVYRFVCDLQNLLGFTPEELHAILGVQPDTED
# Summary of the method: as §1
# SPDEF = target: T9, SPDEF (Homo sapiens, UniProt O95238 1-335); settings: protein: recombinant; tags: N-terminal GST; dsDNA, one strand shown
# T9 sequence: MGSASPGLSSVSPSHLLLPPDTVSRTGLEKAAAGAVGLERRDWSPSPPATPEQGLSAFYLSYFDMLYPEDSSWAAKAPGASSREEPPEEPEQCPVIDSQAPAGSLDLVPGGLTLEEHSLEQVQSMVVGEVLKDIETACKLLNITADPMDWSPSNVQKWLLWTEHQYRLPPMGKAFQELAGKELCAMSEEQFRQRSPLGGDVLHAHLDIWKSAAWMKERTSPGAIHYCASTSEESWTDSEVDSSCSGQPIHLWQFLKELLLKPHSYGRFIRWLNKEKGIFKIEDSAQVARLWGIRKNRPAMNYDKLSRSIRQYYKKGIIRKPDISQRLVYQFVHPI
# Summary of the method: as §1
# ETV7 = target: T10, ETV7 (Homo sapiens, UniProt Q9Y603 1-341); settings: protein: recombinant; tags: N-terminal GST; dsDNA, one strand shown
# T10 sequence: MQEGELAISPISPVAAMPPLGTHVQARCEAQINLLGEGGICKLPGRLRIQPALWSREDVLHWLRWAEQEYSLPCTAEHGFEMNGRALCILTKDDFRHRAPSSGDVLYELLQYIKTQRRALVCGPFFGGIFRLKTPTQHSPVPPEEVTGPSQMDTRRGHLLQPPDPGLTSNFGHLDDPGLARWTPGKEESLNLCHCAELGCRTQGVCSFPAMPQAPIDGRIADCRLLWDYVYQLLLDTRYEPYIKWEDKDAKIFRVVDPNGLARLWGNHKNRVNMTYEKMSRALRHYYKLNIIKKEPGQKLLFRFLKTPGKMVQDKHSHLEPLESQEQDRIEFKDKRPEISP
# Summary of the method: as §1
# ELF5 = target: T11, ELF5 (Homo sapiens, UniProt Q9UKW6-2 1-255); settings: protein: recombinant; tags: N-terminal GST; dsDNA, one strand shown
# T11 sequence: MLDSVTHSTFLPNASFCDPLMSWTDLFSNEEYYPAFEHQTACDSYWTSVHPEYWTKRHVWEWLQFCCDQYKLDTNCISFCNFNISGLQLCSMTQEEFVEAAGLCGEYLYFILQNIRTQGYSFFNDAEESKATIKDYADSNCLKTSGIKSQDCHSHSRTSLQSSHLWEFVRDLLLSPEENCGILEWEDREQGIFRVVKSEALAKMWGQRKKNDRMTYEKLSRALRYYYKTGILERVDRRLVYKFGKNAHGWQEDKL
# Summary of the method: as §1
# ETV3 = target: T12, ETV3 (Homo sapiens, UniProt P41162-2 1-143); settings: protein: recombinant; tags: N-terminal GST; dsDNA, one strand shown
# T12 sequence: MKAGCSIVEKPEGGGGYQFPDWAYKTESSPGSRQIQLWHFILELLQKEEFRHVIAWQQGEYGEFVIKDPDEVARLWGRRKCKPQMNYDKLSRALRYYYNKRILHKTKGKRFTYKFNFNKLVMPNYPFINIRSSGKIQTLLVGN
# Summary of the method: as §1
# ETV6 = ETV6 (Homo sapiens, UniProt P41212 1-452); settings: protein: recombinant; tags: N-terminal GST; dsDNA, one strand shown
# Summary of the method: as §1
# Chain of ETV5 (P41161 whole entry): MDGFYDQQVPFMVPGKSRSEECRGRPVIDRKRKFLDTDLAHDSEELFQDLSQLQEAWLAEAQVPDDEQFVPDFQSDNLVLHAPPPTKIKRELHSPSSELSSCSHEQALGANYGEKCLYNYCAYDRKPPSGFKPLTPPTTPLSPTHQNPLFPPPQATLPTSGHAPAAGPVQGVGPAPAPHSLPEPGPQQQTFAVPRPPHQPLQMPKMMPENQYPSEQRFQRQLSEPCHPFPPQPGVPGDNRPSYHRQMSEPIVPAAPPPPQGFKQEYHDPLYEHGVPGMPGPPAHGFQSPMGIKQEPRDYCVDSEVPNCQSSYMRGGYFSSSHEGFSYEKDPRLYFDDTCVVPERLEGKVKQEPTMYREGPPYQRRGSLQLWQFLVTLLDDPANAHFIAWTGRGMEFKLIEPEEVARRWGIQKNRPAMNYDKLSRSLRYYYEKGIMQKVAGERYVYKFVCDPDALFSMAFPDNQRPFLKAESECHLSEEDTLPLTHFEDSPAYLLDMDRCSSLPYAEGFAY
# Chain of CRX (O43186 whole entry): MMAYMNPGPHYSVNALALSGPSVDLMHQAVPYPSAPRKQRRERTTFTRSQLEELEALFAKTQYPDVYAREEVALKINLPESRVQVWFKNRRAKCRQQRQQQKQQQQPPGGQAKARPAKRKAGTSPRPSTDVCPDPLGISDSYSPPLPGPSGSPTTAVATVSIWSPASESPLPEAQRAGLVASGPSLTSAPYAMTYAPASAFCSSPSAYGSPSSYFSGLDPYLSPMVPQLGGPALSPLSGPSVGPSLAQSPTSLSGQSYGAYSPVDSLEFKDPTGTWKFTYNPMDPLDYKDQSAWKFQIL
# Chain of ELF4 (Q99607 whole entry): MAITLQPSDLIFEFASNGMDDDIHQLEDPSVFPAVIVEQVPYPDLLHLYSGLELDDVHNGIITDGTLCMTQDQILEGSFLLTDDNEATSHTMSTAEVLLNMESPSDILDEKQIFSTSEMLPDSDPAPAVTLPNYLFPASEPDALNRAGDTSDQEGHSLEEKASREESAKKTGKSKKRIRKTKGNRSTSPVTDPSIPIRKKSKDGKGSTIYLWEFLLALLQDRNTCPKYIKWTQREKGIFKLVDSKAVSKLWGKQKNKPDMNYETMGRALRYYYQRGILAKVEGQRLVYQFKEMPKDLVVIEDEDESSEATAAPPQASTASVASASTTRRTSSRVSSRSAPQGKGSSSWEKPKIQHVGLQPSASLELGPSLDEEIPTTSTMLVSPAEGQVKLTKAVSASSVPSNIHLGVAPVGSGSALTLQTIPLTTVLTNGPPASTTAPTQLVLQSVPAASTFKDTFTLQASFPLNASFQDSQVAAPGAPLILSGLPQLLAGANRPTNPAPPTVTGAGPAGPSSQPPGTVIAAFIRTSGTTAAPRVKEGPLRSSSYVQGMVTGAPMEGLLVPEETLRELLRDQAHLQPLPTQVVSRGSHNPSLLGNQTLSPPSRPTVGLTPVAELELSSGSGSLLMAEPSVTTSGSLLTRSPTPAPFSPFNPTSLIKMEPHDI
# Chain of ETV1 (P50549 whole entry): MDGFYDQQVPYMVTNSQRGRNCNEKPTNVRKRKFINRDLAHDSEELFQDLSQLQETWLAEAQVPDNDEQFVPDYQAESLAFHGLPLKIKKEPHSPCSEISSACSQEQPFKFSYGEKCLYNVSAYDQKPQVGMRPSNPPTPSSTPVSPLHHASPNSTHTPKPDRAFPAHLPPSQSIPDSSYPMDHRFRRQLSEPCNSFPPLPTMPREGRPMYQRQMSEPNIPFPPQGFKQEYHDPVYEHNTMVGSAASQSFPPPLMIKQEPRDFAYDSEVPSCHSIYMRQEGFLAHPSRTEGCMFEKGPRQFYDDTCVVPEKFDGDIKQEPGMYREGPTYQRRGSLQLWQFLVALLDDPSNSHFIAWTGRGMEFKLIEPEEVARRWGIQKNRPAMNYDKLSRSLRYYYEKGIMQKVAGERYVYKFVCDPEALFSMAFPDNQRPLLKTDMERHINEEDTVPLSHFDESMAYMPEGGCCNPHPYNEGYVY
# Chain of ETV6 (P41212 whole entry): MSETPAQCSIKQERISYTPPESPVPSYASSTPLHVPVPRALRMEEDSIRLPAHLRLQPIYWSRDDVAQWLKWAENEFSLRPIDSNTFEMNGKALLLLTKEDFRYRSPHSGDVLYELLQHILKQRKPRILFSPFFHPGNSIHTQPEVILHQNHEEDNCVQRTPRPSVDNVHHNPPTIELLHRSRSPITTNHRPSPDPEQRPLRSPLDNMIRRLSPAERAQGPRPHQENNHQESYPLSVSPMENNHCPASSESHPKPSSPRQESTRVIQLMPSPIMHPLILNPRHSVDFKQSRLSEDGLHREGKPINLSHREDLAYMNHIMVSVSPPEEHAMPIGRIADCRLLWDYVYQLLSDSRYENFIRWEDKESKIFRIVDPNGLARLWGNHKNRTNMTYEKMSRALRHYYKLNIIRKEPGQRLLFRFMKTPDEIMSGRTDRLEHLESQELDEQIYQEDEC
# Chain of HSF1 (Q00613 whole entry): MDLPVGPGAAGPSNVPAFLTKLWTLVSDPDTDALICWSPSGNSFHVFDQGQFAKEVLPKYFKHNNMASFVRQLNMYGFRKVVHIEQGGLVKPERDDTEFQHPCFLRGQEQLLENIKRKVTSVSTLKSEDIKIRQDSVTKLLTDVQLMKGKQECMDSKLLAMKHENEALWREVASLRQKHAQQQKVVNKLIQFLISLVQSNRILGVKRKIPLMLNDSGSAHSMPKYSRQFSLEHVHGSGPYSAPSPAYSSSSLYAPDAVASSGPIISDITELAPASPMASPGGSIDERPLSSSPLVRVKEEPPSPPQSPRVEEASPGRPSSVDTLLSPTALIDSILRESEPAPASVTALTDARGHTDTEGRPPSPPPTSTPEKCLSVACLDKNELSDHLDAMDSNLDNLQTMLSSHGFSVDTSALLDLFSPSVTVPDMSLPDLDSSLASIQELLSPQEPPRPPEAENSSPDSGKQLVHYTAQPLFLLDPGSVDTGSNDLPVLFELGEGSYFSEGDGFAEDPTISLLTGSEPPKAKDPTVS
sequence,measurement,setting,value
CGATCC,binding signal,FEV,"1.2 fold enrichment (6-mer frequency, TF over GST control)"
same,binding signal,ETV5,"1.19 fold enrichment (6-mer frequency, TF over GST control)"
same,binding signal,HSF1,"1.31 fold enrichment (6-mer frequency, TF over GST control)"
same,binding signal,SPIC,"1.11 fold enrichment (6-mer frequency, TF over GST control)"
same,binding signal,ELF4,"1.21 fold enrichment (6-mer frequency, TF over GST control)"
same,binding signal,ELK4,"1.11 fold enrichment (6-mer frequency, TF over GST control)"
same,binding signal,ETV2,"1.19 fold enrichment (6-mer frequency, TF over GST control)"
same,binding signal,ELF3,"1.08 fold enrichment (6-mer frequency, TF over GST control)"
same,binding signal,CRX,"1.27 fold enrichment (6-mer frequency, TF over GST control)"
same,binding signal,ETV1,"1.25 fold enrichment (6-mer frequency, TF over GST control)"
same,binding signal,ERF,"1.33 fold enrichment (6-mer frequency, TF over GST control)"
same,binding signal,ETV3L,"1.18 fold enrichment (6-mer frequency, TF over GST control)"
same,binding signal,ETS2,"1.2 fold enrichment (6-mer frequency, TF over GST control)"
same,binding signal,SPDEF,"1.4 fold enrichment (6-mer frequency, TF over GST control)"
same,binding signal,ETV7,"1.1 fold enrichment (6-mer frequency, TF over GST control)"
same,binding signal,ELF5,"1.2 fold enrichment (6-mer frequency, TF over GST control)"
same,binding signal,ETV3,"1.24 fold enrichment (6-mer frequency, TF over GST control)"
same,binding signal,ETV6,"1.23 fold enrichment (6-mer frequency, TF over GST control)"
